Sampled rows, rich in hits. Any-hit rate of the full collection: about 3.1%.
TSHR antagonist – Antagonists of the Thyroid Stimulating Hormone Receptor: HTS campaign; Thyrotropin receptor (Homo sapiens), P16473; TSHR-expressing cells, TSH-stimulated cAMP HTRF, 2 h; hits give low values; activity change, negative = inhibition, % at 11.5 µM; 0.2% of 330,000 active;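 active = activity change below a set negative limit, meaning inhibition stronger than a set level, cut at about -70% in these data; inconclusive = activity change between two set negative limits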; also: % is scaled to controls: 0 for no effect and ±100 for the full control effect
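Competitive HTRF cAMP read-out (cryptate anti-cAMP antibody, cAMP-d2; 30 min, room temperature) in freshly harvested TSHR cells. Compounds added before TSH at EC80 (4nM final), followed by 2 hours' incubation at 37 deg C.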
Vif-A3G inh – qHTS for Inhibitors of Vif-A3G Interactions: qHTS. Potency, µM (doses to about 46.1 µM), without a hit: at the top dose activity, negative = active, most hits filed as inhibitors. 0.076% of 410,000 active. DNA dC->dU-editing enzyme APOBEC-3G (Homo sapiens), Q9HC16. HeLa A3G-eYFP + Vif (tagged APOBEC3G with the HIV-1 protein that degrades it), YFP fluorescence, overnight; also: potency is read from the fitted curve at half-maximal effect; % is scaled to controls: 0 for no effect and ±100 for the full control effect; nearly all actives have a fitted effect of over 60% in size
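HeLa cells stably expressing Vif and C-terminally eYFP-tagged A3G, seeded overnight at 37 deg C, then exposed to compound by pintool overnight at 37 deg C. Rise in yellow fluorescence (Ex 488/Em 500-530, Acumen) marks blocked Vif-driven A3G degradation.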
PLK1 PBD block – qHTS for Inhibitors of PLK1-PDB (polo-like kinase 1 - polo-box domain): Primary Screen | Serine/threonine-protein kinase PLK1 (Homo sapiens), P53350 | Plk1 PBD binding of FITC phosphopeptide, fluorescence polarization | Potency, µM, inactives show max response, negative = inhibition, most hits filed as inhibitors | 2.8% of 360,000 active | AID 720504, 2013; also: potency is read from the fitted curve at half-maximal effect; series mostly up to about 57 µM; % is scaled to controls: 0 for no effect and ±100 for the full control effect; nearly all actives have a fitted effect of over 65% in size
Vif-A3F inh – qHTS for Inhibitors of Vif-A3F Interactions: qHTS | HeLa A3F-eYFP + Vif (tagged APOBEC3F with the HIV-1 protein that degrades it), YFP fluorescence increase | Potency, µM (series often up to 46.1 µM), for inactives: at the highest dose activity, negative = active | 0.2% of 390,000 active; also: potency is read from the fitted curve at half-maximal effect; % of control where 0% means no effect; nearly all actives have a fitted effect of over 65% in size
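Fluorescence increase (Ex 488/Em 500-530) after overnight compound treatment at 37 deg C flags inhibition of Vif-driven A3F-eYFP loss in stable HeLa A3F-eYFP/Vif cells seeded overnight beforehand.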
VDR inhibitor – Inhibitors of the vitamin D receptor (VDR): qHTS | AID 504847, 2011 | Vitamin D3 receptor (Homo sapiens), P11473 | Potency, µM, inactives show max response, negative = inhibition, most hits filed as inhibitors | 0.93% of 400,000 active | VDR-SRC2-3 peptide fluorescence polarization, 2 h; also: potency is read from the fitted curve at half-maximal effect; % is scaled to controls: 0 for no effect and ±100 for the full control effect
Target sequence (P11473 whole entry, looked up): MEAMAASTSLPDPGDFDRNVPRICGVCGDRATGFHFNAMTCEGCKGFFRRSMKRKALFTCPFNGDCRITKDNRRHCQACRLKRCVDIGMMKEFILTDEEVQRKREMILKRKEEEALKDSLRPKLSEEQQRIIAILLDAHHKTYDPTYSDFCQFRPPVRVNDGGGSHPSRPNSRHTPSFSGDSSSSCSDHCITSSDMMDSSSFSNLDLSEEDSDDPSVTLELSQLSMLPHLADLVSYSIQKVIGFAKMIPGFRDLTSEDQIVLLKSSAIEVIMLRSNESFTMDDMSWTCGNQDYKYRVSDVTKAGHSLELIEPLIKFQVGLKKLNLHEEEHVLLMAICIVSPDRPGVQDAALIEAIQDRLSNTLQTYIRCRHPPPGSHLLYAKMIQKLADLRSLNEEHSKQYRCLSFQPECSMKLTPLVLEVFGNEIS
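The screen uses fluorescence polarization to detect compounds that interfere with recruitment of the SRC2-3 coactivator peptide to VDR; plates are read after 2 h at room temperature.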
Active calls of the source: *; ? = inconclusive; / = not tested or not shown. Unless noted, calls follow the shape of the dose curve; as a rule, active = well fitted curve in the direction sought with a large enough effect; inconclusive = small, poorly fitted or top-dose-only effect, or another doubt; inactive = no such curve, though single readings can be large; an effect the other way counts as inactive or inconclusive.

SMILES	TSHR antagonist	Vif-A3G inh	PLK1 PBD block	Vif-A3F inh	VDR inhibitor
O=C(NCc1ccco1)c1ccc(Cl)s1	-0.8	-0.3%	-9.5%	?	-13.6%
CC1CCCCC1NC(=O)CSc1nncs1 (configuration not stated)	5.4	0.4%	-3.3%	/	1.2%
O=C1CC(Sc2ncccn2)C(=O)N1c1ccccc1 (configuration not stated)	-9.1	0.4%	-2.6%	3.1%	14.2%
Cc1ccc(C)c(NC(=S)NNC(=O)c2ccco2)c1	3.6	3.7%	18.9µM*	-16.3%	-23.4%
C/C(CC(=O)NC(C)(C)C)=N\NC(=O)c1ccccc1N	19.6	0.1%	23.8µM*	-1.2%	-17.1%
COc1ccc(C(=O)N(Cc2ccco2)Cc2cccs2)cc1	/	-0.8%	/	/	-12.9%
COc1ccc(S(=O)(=O)n2[nH]c(=O)c(CCO)c2C)c([N+](=O)[O-])c1	-6.3	12.0%	13.4µM*	0.6%	-14.1%
CCCN1C=CC(=C/C=C(\C#N)C(=O)OCC)C=C1	-20.9	/	/	/	/
O=C(Cc1ccccc1)NCC(=O)OCC(=O)c1cccc2ccccc12	/	-2.8%	/	/	-28.8%
COc1ccc(CNC(=O)c2nc(S(=O)(=O)Cc3ccccc3)ncc2Cl)cc1	-38.0	?	23.8µM*	1.1%	?
Nc1cc(N)nc(SCC(=O)NCc2ccc3c(c2)OCO3)n1	-9.2	1.7%	5.97µM*	11.8%	?
Nc1nc2[nH]cc(CCc3ccc(C(=O)NC(CCC(=O)O)C(=O)O)cc3)c2c(=O)[nH]1 (configuration not stated)	/	/	/	/	2.9%
CC(=O)NC(=S)NNC(=O)COc1ccc(Br)cc1	8.9	-0.6%	26.7µM*	-11.0%	-8.5%
O=C(NCCc1ccccn1)C(F)(F)C(F)(F)C(F)(F)C(F)(F)C(F)(F)C(F)F	26.5	-3.1%	26.7µM*	11.0%	?
CCCCC/C=C\C/C=C\C/C=C\CCCCCCC(=O)NCCc1ccc(O)c(O)c1	/	/	/	/	15.0%
Cc1cc(C#N)c(C)n1-c1cc(S(=O)(=O)N2CCOCC2)ccc1N1CCCC1	/	-5.0%	21.2µM*	4.7%	?
CCOc1ccc(NC(=O)Cn2ncc3c2-c2cc(C)ccc2OC3)cc1	/	-1.2%	/	-0.1%	2.0%
CCOc1ccc(-n2cc(C(=O)NC(C)C)c3cc(OC)c(OC)cc3c2=O)cc1	-8.9	-1.7%	23.8µM*	2.0%	?
COc1cc(C(=O)NCc2ccco2)cc(OC)c1OC	2.7	0.9%	-3.1%	-1.0%	-0.7%
Cc1cc(C)nc(NS(=O)(=O)c2ccc(NC(=O)COc3ccccc3F)cc2)n1	-22.3	-0.3%	-2.3%	-16.7%	6.0%
Cc1cccc(/C=C/C(=O)c2ccc(NC3=NCCCS3)cc2)c1	-3.6	?	-14.6%	-0.1%	20µM*
COc1c(OC2OC(C(=O)O)C(O)C(O)C2O)cc(O)c2c(=O)cc(-c3ccccc3)oc12 (configuration not stated)	17.4	5.9%	-14.4%	3.7%	-5.1%
COc1ccc(/C=C2\CCCc3c2nc2ccccc2c3C(=O)OCC(=O)c2c(N)n(C)c(=O)n(C)c2=O)cc1	6.2	/	/	/	/
CC(C)c1cc(C(=O)O)c2cnn(C(C)C)c2n1	-8.6	3.0%	26.7µM*	5.7%	?
CCN(CC)c1ccc(NC(=O)c2ccc(=O)[nH]c2)cc1S(=O)(=O)Nc1ccccc1OC	-2.2	?	4.74µM*	-5.4%	31.6µM*
SMILES	TSHR antagonist	Vif-A3G inh	PLK1 PBD block	Vif-A3F inh	VDR inhibitor
Cc1oc2ccc(OS(C)(=O)=O)cc2c1C(=O)OC(C)C	-11.1	-1.4%	18.9µM*	-14.6%	?
CCCOc1ccc(C(=O)CCN2CCN(C(=O)OCC)CC2)cc1	-25.8	-21.5%	15µM*	-8.0%	44.7µM*
O=C(c1cnccn1)N1CCC2(CCCN(c3ncccn3)C2)CC1	/	/	/	/	-11.5%
Nc1ccc(CNc2ncn[nH]2)cc1	6.8	3.7%	23.8µM*	0.3%	?
CC(=O)Nc1cc([N+](=O)[O-])cc(NC(C)=O)c1NC(C)=O	/	2.4%	/	/	/
N=c1ccn2c(n1)OC1C(O)[C@@H](CO)O[C@H]12 (some centres not stated)	/	4.3%	/	/	-21.5%
CCCCCCCC1=CC2=C(Cl)C(=O)C(C)(OC(C)=O)C(=O)C2=CN1C (configuration not stated)	/	/	/	/	70.8µM*
Cc1ccc(NC(=O)CSc2nnc3nc(C)cc(C)n23)cc1	/	3.1%	/	-5.1%	-1.8%
CCC(C)C(NC(=O)c1ccccc1NC(=O)c1ccccc1)C(=O)O (configuration not stated)	0.8	2.2%	26.7µM*	3.0%	?
CCN1/C(=C/c2ccc3cccc(C)c3[n+]2CC)Sc2ccccc21	-22.1	?	12.5%	-146.9%	-2.5%
CCCC(C)c1nnc(NC(=O)CCS(=O)(=O)Cc2ccccc2)s1 (configuration not stated)	-2.1	-3.4%	13.4µM*	-1.5%	?
Cc1ccc(NC(=O)c2cncc(Br)c2)cc1S(=O)(=O)N(C)C	4.4	-5.1%	15µM*	2.8%	44.7µM*
O=C(Nc1cccc(-c2nc3ncccc3o2)c1)c1ccc2c(c1)OCO2	/	1.0%	26.7µM*	-13.3%	?
O=C(Nc1cc(S(=O)(=O)N2CCOCC2)ccc1N1CCCC1)c1ccc(F)cc1	-4.0	-0.7%	9.47µM*	0.1%	39.8µM*
N#C/C(=N\Nc1cccc([N+](=O)[O-])c1)C(=O)c1ccc(Br)cc1	?	-15.3%	29.9µM*	8.8%	-26.1%
CN1CCN(C(c2ccc(F)cc2)c2nnnn2Cc2cccs2)CC1 (configuration not stated)	14.7	-6.5%	-10.9%	/	11.5%
O=C(NCCc1ccccc1)Nc1ccc2c(c1)OCO2	0.7	1.7%	-1.3%	0.6%	-2.6%
COc1ccccc1NS(=O)(=O)c1cc(NC(=O)/C=C/c2cccs2)ccc1N1CCOCC1	-7.9	-1.4%	-12.7%	-6.6%	-11.3%
C=C(CN(C)C)C(=O)c1ccc(C)cc1C	/	?	2.67µM*	13.2%	17.8µM*
CCOc1ccc(OCC)c(NC(=O)CC(C)n2nc(C)cc2C)c1 (configuration not stated)	/	1.7%	/	0.1%	8.9%
COc1ccc(NC(=O)c2sc(=S)[nH]c2N)cc1	-3.1	1.6%	?	1.5%	50.1µM*
N#CC(C(=O)NCCc1ccccc1)c1nc2ccccc2nc1N1CCCCC1 (configuration not stated)	-3.4	-13.8%	-8.2%	-18.6%	22.5%
O=C(Nc1ccc(C(=O)O)cc1)/C(=C\c1ccc2c(c1)OCO2)NC(=O)c1ccc(Br)o1	-3.6	-0.8%	26.7µM*	7.2%	-18.0%
COc1ccc(C(c2c(C)[nH]n(C(N)=S)c2=O)C(C#N)C#N)cc1 (configuration not stated)	-10.1	-14.6%	21.2µM*	-0.2%	28.2µM*
COCC(=O)Nc1ccc(N2CCOCC2)c(S(=O)(=O)Nc2ccccc2OC)c1	/	-1.3%	10.6µM*	-2.5%	?
